From PubChem BioAssay (NCATS)
Inconclusive results are not listed. The source made the active and inactive calls. Unless noted, calls come from the whole dose curve; as a rule, active = well fitted curve in the direction sought with a large enough effect; inconclusive = small, poorly fitted or top-dose-only effect, or another doubt; inactive = no such curve, though single readings can be large; an effect the other way counts as inactive or inconclusive.

Columns and labels:
[1] = target: ATP-dependent 6-phosphofructokinase (Trypanosoma brucei brucei) (UniProt O15648); assay: qHTS Assay to Find Inhibitors of T. brucei phosphofructokinase: hit validation (AID 492961);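 note: luminescence reports ADP formed as PFK phosphorylates fructose-6-phosphate with ATP; % is set by controls: 0 for no effect and ±100 for the full control effect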
Sequence of ATP-dependent 6-phosphofructokinase (Trypanosoma brucei brucei) (O15648 whole entry, looked up): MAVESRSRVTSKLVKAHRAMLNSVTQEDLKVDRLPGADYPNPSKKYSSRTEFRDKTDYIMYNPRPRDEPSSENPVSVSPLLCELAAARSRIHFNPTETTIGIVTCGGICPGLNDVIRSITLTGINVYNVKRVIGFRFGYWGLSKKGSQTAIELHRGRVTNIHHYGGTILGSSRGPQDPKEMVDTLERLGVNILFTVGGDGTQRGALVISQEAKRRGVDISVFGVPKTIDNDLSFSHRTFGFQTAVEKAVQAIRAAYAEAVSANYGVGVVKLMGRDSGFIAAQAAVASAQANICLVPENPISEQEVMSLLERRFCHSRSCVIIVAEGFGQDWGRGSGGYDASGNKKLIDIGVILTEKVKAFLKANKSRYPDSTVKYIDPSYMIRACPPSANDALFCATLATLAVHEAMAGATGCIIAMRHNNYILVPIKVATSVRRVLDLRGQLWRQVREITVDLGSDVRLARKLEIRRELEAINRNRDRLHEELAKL
In short: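 Percent activity derived from corrected luminescence, normalized between 0x and 1x enzyme controls, then fitted to concentration-response curves. Conditions: 1.25 nM PFK, 0.1 mM ATP, 0.5 mM F6P, 45 min RT.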

[2] = target: Luciferin 4-monooxygenase (Photinus pyralis) (UniProt P08659); assay: Biochemical firefly luciferase enzyme assay for NPC (AID 624030);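 note: purified P. pyralis luciferase at 10 nM with luciferin and ATP substrate; 0% = DMSO and -100% = full luciferase inhibition by PTC124 control; nearly all actives have a fitted effect of over 70% in size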
Sequence of Luciferin 4-monooxygenase (Photinus pyralis) (P08659 whole entry, looked up): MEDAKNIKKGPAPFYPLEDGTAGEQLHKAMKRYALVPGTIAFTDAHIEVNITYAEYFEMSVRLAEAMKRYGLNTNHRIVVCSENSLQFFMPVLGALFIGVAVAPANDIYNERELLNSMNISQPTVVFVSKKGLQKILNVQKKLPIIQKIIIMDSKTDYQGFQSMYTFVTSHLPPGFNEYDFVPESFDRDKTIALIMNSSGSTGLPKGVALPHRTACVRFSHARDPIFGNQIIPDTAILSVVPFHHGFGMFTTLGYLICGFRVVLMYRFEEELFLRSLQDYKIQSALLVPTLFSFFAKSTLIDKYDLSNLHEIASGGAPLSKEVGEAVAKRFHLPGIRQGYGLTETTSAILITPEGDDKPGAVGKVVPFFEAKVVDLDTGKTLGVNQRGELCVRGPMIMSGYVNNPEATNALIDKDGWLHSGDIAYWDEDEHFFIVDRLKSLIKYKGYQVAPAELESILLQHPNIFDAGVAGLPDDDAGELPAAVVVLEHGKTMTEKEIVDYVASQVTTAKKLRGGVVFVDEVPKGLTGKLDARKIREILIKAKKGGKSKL
In short: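 Counter-screen for direct inhibition of the luciferase enzyme by approved-drug library compounds, run at 10 nM enzyme in 50 mM Tris acetate (final). Luminescence was read within 5 min of enzyme-buffer addition and normalized to PTC124 versus DMSO (0%).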

[3] = qHTS profiling for inhibitors of Plasmodium falciparum proliferation (AID 504749); note: nearly all actives have a fitted effect of over 60% in size; note: potency is the fitted concentration of half-maximal effect;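 for activity, negative = inhibition: 0% = DMSO vehicle and full inhibition = artemisinin control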; conditions: P. falciparum in erythrocytes, SYBR Green DNA, 72 h, at 28.7 µM (top of the series)
In short: (§1)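 Quantitative HTS: compounds pinned into medium, infected erythrocytes added (0.3% parasitemia, 2.5% hematocrit), 72 h culture at 37 C under 5% CO2. Saponin/Triton lysis with SYBR Green I, overnight RT, then fluorescence read.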

CP192 = assay: as above; conditions: P. falciparum in erythrocytes, SYBR Green DNA, 72 h; series mostly up to 28.7 µM
In short: as §1

CP201 = assay: as above; conditions: P. falciparum in erythrocytes, SYBR Green DNA, 72 h; series mostly up to 28.7 µM
In short: as §1

CP211 = assay: as above; conditions: P. falciparum in erythrocytes, SYBR Green DNA, 72 h; series mostly up to 28.7 µM
In short: as §1

CP238 = assay: as above; conditions: P. falciparum in erythrocytes, SYBR Green DNA, 72 h; series mostly up to 28.7 µM
In short: as §1

CP262 = assay: as above; conditions: P. falciparum in erythrocytes, SYBR Green DNA, 72 h; series mostly up to 28.7 µM
In short: as §1

CP269 = assay: as above; conditions: P. falciparum in erythrocytes, SYBR Green DNA, 72 h; series mostly up to 28.7 µM
In short: as §1

CP286 = assay: as above; conditions: P. falciparum in erythrocytes, SYBR Green DNA, 72 h; series mostly up to 28.7 µM
In short: as §1

CP315 = assay: as above; conditions: P. falciparum in erythrocytes, SYBR Green DNA, 72 h; series mostly up to 28.7 µM
In short: as §1

CP325 = assay: as above; conditions: P. falciparum in erythrocytes, SYBR Green DNA, 72 h; series mostly up to 28.7 µM
In short: as §1

CP329 = assay: as above; conditions: P. falciparum in erythrocytes, SYBR Green DNA, 72 h; series mostly up to 28.7 µM
In short: as §1

DFO2036 = assay: as above; conditions: P. falciparum in erythrocytes, SYBR Green DNA, 72 h; series mostly up to 28.7 µM
In short: as §1

Dd2 = assay: as above; conditions: P. falciparum in erythrocytes, SYBR Green DNA, 72 h; series mostly up to 28.7 µM
In short: as §1

FAB9 = assay: as above; conditions: P. falciparum in erythrocytes, SYBR Green DNA, 72 h; series mostly up to 28.7 µM
In short: as §1

JCK = assay: as above; conditions: P. falciparum in erythrocytes, SYBR Green DNA, 72 h; series mostly up to 28.7 µM
In short: as §1

N140 = assay: as above; conditions: P. falciparum in erythrocytes, SYBR Green DNA, 72 h; series mostly up to 28.7 µM
In short: as §1

PC49 = assay: as above; conditions: P. falciparum in erythrocytes, SYBR Green DNA, 72 h; series mostly up to 28.7 µM
In short: as §1

[4] = S16 Schwann cell PMP22 intronic element beta-lactamase assay (AID 624044; calls by dose curve;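 note: 0% = DMSO and -100% = potassium clavulanate positive control; nearly all actives have a fitted effect of over 15% in size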); conditions: S16 rat Schwann cells, PMP22 element beta-lactamase FRET, 24 h; ratio activity, negative = inhibition: at 38.3 µM (top of the series)
In short: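 Beta-lactamase reporter under a PMP22 intronic regulatory element in stable S16 rat Schwann cells; 24 h compound exposure. 460 nm blue signal normalized between DMSO (0%) and potassium clavulanate, with 535 nm FRET tracking viability; curves classed by r2 and response.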

C#C[C@]1(O)CC[C@H]2[C@H]3[C@H](CC[C@@]21C)C1=C(CC(=O)CC1)C[C@@H]3C
inactive: Potency [1] | Potency [2] | activity, negative = inhibition ([3]; parasite line A) -14.8% | activity, negative = inhibition ([3]; parasite line B) -21.9% | Potency (CP192) | Potency (CP201) | Potency (CP211) | Potency (CP238) | Potency (CP262) | Potency (CP269) | Potency (CP286) | Potency (CP315) | Potency (CP325) | Potency (CP329) | Potency (DFO2036) | Potency (Dd2) | Potency (FAB9) | Potency (JCK) | Potency (N140) | Potency (PC49)

CC[C@H]1OC(=O)[C@H](C)C(=O)[C@H](C)[C@@H](OC2O[C@H](C)C[C@H](N(C)C)[C@@H]2O)[C@@](C)(OC)C[C@@H](C)C(=O)[C@@H](C)C2N(CCCCn3cnc(-c4cccnc4)c3)C(=O)O[C@@]21C (some centres undefined)
inactive: Potency [1] | Potency [2] | Potency [4] | activity, negative = inhibition ([3]; parasite line A) -28.5% | Potency (CP192) | Potency (CP201) | Potency (CP211) | Potency (CP238) | Potency (CP262) | Potency (CP269) | Potency (CP286) | Potency (CP315) | Potency (CP325) | Potency (CP329) | Potency (DFO2036) | Potency (FAB9) | Potency (PC49)

C[C@]12CCC(=O)C=C1[C@@H]1C[C@H]1[C@H]1[C@@H]3[C@@H]4C[C@H]4[C@@]4(CCC(=O)O4)[C@@]3(C)CC[C@@H]12
inactive: Potency [1] | Potency [2] | Potency [4] | activity, negative = inhibition ([3]; parasite line A) -2.83% | activity, negative = inhibition ([3]; parasite line B) -11.7% | Potency (CP192) | Potency (CP201) | Potency (CP211) | Potency (CP238) | Potency (CP262) | Potency (CP269) | Potency (CP286) | Potency (CP315) | Potency (CP325) | Potency (CP329) | Potency (DFO2036) | Potency (Dd2) | Potency (FAB9) | Potency (JCK) | Potency (N140) | Potency (PC49)

COC(=O)C1[C@@H](OC)C(OC(=O)COc2ccc(OC)cc2)C[C@@H]2CN3CCc4c([nH]c5cc(OC)ccc45)[C@H]3C[C@H]12 (some centres undefined)
inactive: Potency [1] | Potency [2] | Potency [4] | Potency (CP192) | Potency (CP201) | Potency (CP211) | Potency (CP262) | Potency (CP315) | Potency (CP325) | Potency (JCK) | Potency (PC49)
active: Potency (CP286) 11.2 µM | Potency (Dd2) 10 µM | Potency (N140) 11.2 µM

O=C(NC(CO)C(O)c1ccc([N+](=O)[O-])cc1)C(Cl)Cl (centres undefined)
active: Potency (CP269) 3.01 µM | Potency (CP325) 6.01 µM | Potency (Dd2) 8.91 µM
inactive: Potency [1] | Potency [2] | Potency [4] | Potency (CP201) | Potency (CP315) | Potency (FAB9) | Potency (JCK) | Potency (PC49)

O=C(O)c1ccccc1-c1c2ccc(=O)cc-2oc2cc(O)ccc12
inactive: Potency [1] | Potency [2] | Potency [4] | Potency (CP269) | Potency (CP286) | Potency (CP315) | Potency (CP329)

CC1=C(/C=C/C(C)=C\C=C\C(C)=C\C=C\C=C(C)\C=C\C=C(C)\C=C\C2=C(C)C[C@@H](O)CC2(C)C)C(C)(C)C[C@H](O)C1
active: Potency (CP286) 11.2 µM | Potency (Dd2) 11.2 µM | Potency (N140) 7.08 µM | Potency (PC49) 7.08 µM
inactive: Potency [1] | Potency [2] | Potency [4] | Potency (CP192) | Potency (CP201) | Potency (CP211) | Potency (CP238) | Potency (CP262) | Potency (CP269) | Potency (CP315) | Potency (CP325) | Potency (CP329) | Potency (FAB9)

C[C@@H]1CC2[C@@H]3C[C@H](F)C4=CC(=O)C(Cl)=C[C@]4(C)[C@@]3(F)[C@H](O)C[C@]2(C)[C@@]1(O)C(=O)CO (some centres undefined)
inactive: Potency [1] | Potency [2] | Potency (CP192) | Potency (CP201) | Potency (CP211) | Potency (CP262) | Potency (CP269) | Potency (CP286) | Potency (CP315) | Potency (CP325) | Potency (CP329) | Potency (DFO2036) | Potency (Dd2) | Potency (FAB9) | Potency (JCK) | Potency (PC49)

CCN(CC)CCOCCOC(=O)C(CC)(CC)c1ccccc1 (tested in a mixture with another compound)
active: Potency (Dd2) 0.891 µM
inactive: Potency [1] | Potency [2] | Potency (CP192) | Potency (CP262) | Potency (CP315) | Potency (FAB9) | Potency (JCK)

C=C1CC[C@H](O)C/C1=C/C=C1\CCC[C@]2(C)[C@@H]([C@H](C)CC[C@@H](O)C(C)(C)O)CC[C@@H]12
inactive: Potency [1] | Potency [2] | Potency [4] | Potency (CP192) | Potency (CP201) | Potency (CP211) | Potency (CP262) | Potency (CP269) | Potency (CP286) | Potency (CP315) | Potency (CP325) | Potency (CP329) | Potency (FAB9) | Potency (PC49)
active: Potency (N140) 8.91 µM

CCC1OC(=O)C[C@@H](O)[C@H](C)[C@@H](OC2OC(C)CC(N(C)C)C2O)[C@@H](CC=O)C[C@@H](C)C(=O)/C=C/[C@]2(C)OC2C1C (some centres undefined)
active: Potency (CP286) 1.12 µM | Potency (Dd2) 1 µM
inactive: Potency [1] | Potency [2] | Potency [4] | Potency (FAB9) | Potency (JCK)

C=C1N[C@]2(C(=O)COC(C)=O)[C@@H](C[C@H]3[C@@H]4CCC5=CC(=O)C=C[C@]5(C)[C@H]4[C@@H](O)C[C@@]32C)O1
inactive: Potency [1] | Potency [2] | Potency [4] | activity, negative = inhibition ([3]; parasite line B) -29.8% | Potency (CP192) | Potency (CP315) | Potency (Dd2) | Potency (FAB9) | Potency (JCK) | Potency (N140) | Potency (PC49)

Cc1cncc(C(=O)O)[n+]1[O-]
inactive: Potency [1] | Potency [2] | Potency (CP192) | Potency (CP201) | Potency (CP211) | Potency (CP262) | Potency (CP269) | Potency (CP286) | Potency (CP315) | Potency (CP325) | Potency (CP329) | Potency (Dd2) | Potency (FAB9) | Potency (JCK) | Potency (PC49)

CCC(=O)OC1C(N(C)C)CC(C)O[C@H]1O[C@H]1[C@H](C)[C@@H](O[C@H]2CC(OC)[C@@H](O)C(C)O2)[C@H](C)C(=O)O[C@@H](CC)[C@](C)(O)[C@@H](O)[C@H](C)C(=O)[C@@H](C)C[C@]1(C)O (some centres undefined)
inactive: Potency [1] | Potency [2] | Potency (CP192) | Potency (CP201) | Potency (CP211) | Potency (CP238) | Potency (CP262) | Potency (CP315) | Potency (CP325) | Potency (FAB9) | Potency (JCK) | Potency (PC49)
active: Potency (Dd2) 12.6 µM

C=CCN1CC(C(=O)N(CCCN(C)C)C(=O)NCC)CC2c3cccc4[nH]cc(c34)CC21 (centres undefined)
active: Potency (CP286) 12.6 µM | Potency (Dd2) 8.91 µM
inactive: Potency [1] | Potency [2] | Potency [4] | activity, negative = inhibition ([3]; parasite line B) -28.9% | Potency (CP192) | Potency (CP201) | Potency (CP211) | Potency (CP238) | Potency (CP262) | Potency (CP269) | Potency (CP315) | Potency (CP325) | Potency (CP329) | Potency (DFO2036) | Potency (FAB9) | Potency (JCK) | Potency (PC49)

COc1ccc(CC(C)NCC(O)c2ccc(O)c(NC=O)c2)cc1 (centres undefined)
inactive: Potency [1] | Potency [2] | Potency [4]

C=C1CCC(O)C/C1=C/C=C1\CCC[C@]2(C)[C@@H]([C@H](C)/C=C/[C@H](C)C(C)C)CC[C@@H]12 (some centres undefined)
inactive: Potency [1] | Potency [2] | Potency [4] | Potency (CP192) | Potency (CP201) | Potency (CP211) | Potency (CP238) | Potency (CP262) | Potency (CP269) | Potency (CP286) | Potency (CP315) | Potency (CP325) | Potency (CP329) | Potency (FAB9)
active: Potency (JCK) 0.708 µM
